# Source: ChEMBL document CHEMBL4888484, “Replenishing the malaria drug discovery pipeline: Screening and hit evaluation of the MMV Hit Generation Library 1 (HGL1) against asexual blood stage Plasmodium falciparum ,using a nano luciferase reporter read-out” (2022)
# “And” between values parts separate entries of the source, which are not always exact repeats. Identical values can stand only once. Out of some 150,000 compounds screened, about 540 (0.36%) showed an effect of 50% or more. The full list was thinned out, with strong results kept by preference.
# Tested on: Plasmodium falciparum
# Test: Primary screen in NF54 nanoGlo assay, in single point, at 2uM, 72h; a lower Z score goes with more inhibition
# Format: functional, Erythrocyte
# Conditions: timepoint 72 hour
Structure (SMILES),% Inhibition,Z score,Z score (2 µM)
COc1cccc(CN2C(=O)c3cc4ccc(OC)cc4n3C[C@@]2(C)C(=O)NC2CCCCCC2)c1,-12%,1.58,
Cc1ccc(-c2cc(C(=O)NC3CC3)nn2C)cc1,-10%,1.31,
O=C(Nc1cccc(CNc2ncccn2)c1)c1ccco1,-4%,0.39,
CC(C)(C)OC(=O)N1CCC[C@@H]1CNC1CC1,-7%,0.86,
CNC(=O)[C@@H]1C[C@H](NCc2ccccc2F)CN1CC(c1ccccc1)c1ccccc1,9%,-1.28,
COc1ccc(-c2cc(C(=O)N[C@H]3CCN(c4ccc(=O)n(C)n4)C3)c(C)n2C)cc1,67%,-11.23,
Cc1cc(C(F)(F)F)n(C[C@@H](C)Cn2cc(-c3cncnc3)nn2)n1,-6%,0.77,
CCN(CC)c1ncc(CN2CC[C@H](NS(C)(=O)=O)C2)s1,-14%,1.85,
COc1cc(C(=O)NCCNC(=O)c2cc(-c3ccccc3)nc3ccccc23)cc(OC)c1OC,-11%,1.69,
CC1(C2CC2)CCN(C(=O)c2csnn2)CC1,2%,-0.37,
COCCN1C(=O)[C@@H]2C(Cc3ccc(O)cc3)NC3(C(=O)Nc4c(C)cc(C)cc43)[C@@H]2C1=O (stereo partly specified),-3%,0.41,
COc1ccc(CN2C(=O)c3cc(-c4ccc(OC)cc4)nn3C[C@@]2(C)C(=O)NCc2ccccc2)cc1,6%,-0.96,
COc1ccc(C(=O)C[n+]2cc(-c3ccc(OC)cc3)n3c2CCCC3)cc1,65%,-8.89,
COc1cccc(Cn2c(=O)c3sccc3n(CC(=O)Nc3ccc(N(C)C)cc3)c2=O)c1,37%,-1.71,
N[C@H](C(=O)Nc1cncc(Br)c1O)C1CCOCC1,10%,-1.45,
Cc1cc(F)ccc1C(=O)NCc1nnc(C)n1C1CC1,-2%,0.34,
C=C1C2CCC3(C4C[C@@H]5[C@@]6(C)CCC[C@]5(C3[C@H]2O)[C@@H]4N(CC)C6)[C@@H]1O (stereo partly specified),31%,-3.48,
Nc1c(Br)cc2oc(-c3ccc4ccccc4c3)nc2c1Br,36%,-1.3,
CC(C)[C@H]1CN(C(=O)c2nc(C(F)(F)F)n3c2CCCC3)CCN1,-15%,1.9,
CCn1c(N)c(-c2nc3ccccc3[nH]2)c(=O)c2ccccc21,-1%,0.15,
CC(=O)Nc1c(-c2ccc(C)cc2)c(C)nn1-c1ccc(C(=O)Nc2cc(C)ccn2)cc1,59%,-6.89,
NC(=O)C1CCN(CCC(=O)N2CCc3cc4ccc3[C@@H]2c2cccc(c2)OCCCNC(=O)c2cc(ccc2O)O4)CC1,92%,-17.59,
CN(C)c1nc(N[C@H]2CCS(=O)(=O)C2)ncc1F,-3%,0.33,
Cc1cc(S(=O)(=O)N(C)CCC(=O)O)sc1C,-30%,2.75,

Structure (SMILES),% Inhibition,Z score,Z score (2 µM)
CO[C@@H]1CO[C@H]2[C@@H]1OC[C@@H]2Nc1nccc(-c2ccc3c(c2)OCO3)n1,-2%,0.19,
CC1=CN(c2ccc(Br)cc2)C(=O)N(c2ccccc2)N=C1C,-45%,5.24,
O=C(c1cc(-c2ccccc2)n[nH]1)N1CCC(N2CCC(Oc3ccccc3F)CC2)CC1,-12%,1.48,
Cc1ccncc1C(=O)N1CCC(CCn2c(C)cnc2C2CC2)CC1,-3%,0.37,
Cc1nc(CCNc2nc(-c3ccccn3)nc3c2CCNCC3)no1,-2%,0.27,
O=C(O)c1ccccc1-c1cc(O)cc(CC[C@H]2CCCCN2)c1,-15%,2.8,
CC(C)(C)c1cc(NC(=O)CCCc2ccccc2)n([C@H]2CCS(=O)(=O)C2)n1,-2%,0.38,
COc1ccc(F)cc1S(=O)(=O)N1CCc2ncncc2C1,-3%,0.62,
Cc1ccc(Nc2ccc(N3CCNCC3)nn2)nc1,47%,-6.37,
Cc1cccc2[nH]c(COCC(=O)NC[C@H]3CCCN(C)C3)nc12,14%,-1.8,
O=C(N[C@H]1CCS(=O)(=O)C1)c1cccc(Oc2cccc(C(F)(F)F)c2)c1,-25%,2.94,
Cc1nc2ccccn2c(=O)c1CCN[C@@H](C)c1cccc(-n2cccn2)c1,0%,0.05,
COc1cccc(C(=O)N2C[C@@H]3CC[C@H]2CN(Cc2c(C)noc2C)C3)c1,4%,-0.53,
N#Cc1nccnc1O[C@H]1CCCN(C(=O)NCc2ccc(Cl)cc2)C1,-10%,1.77,
Cc1c(F)cccc1-c1ccc(CNc2cccc(CN3CCC(O)CC3)c2)o1,8%,-0.88,
OC1CCC(NC(=NC2CC2)NCc2ccccc2F)CC1 (stereo unspecified),-9%,1.4,
Cc1cccnc1[C@H](C)NC(=O)CNC(=O)N(C)C,-9%,1.68,
NC1CC(c2cc(N3CCCCCCCC3)ncn2)C1 (stereo unspecified),-23%,2.99,
O=C(CCn1cnc2cc(-c3noc(-c4ccccn4)n3)ccc21)N1CCOCC1,-9%,1.86,
O=C1c2ccc(O)cc2C(=O)N1c1ccc(N(c2ccccc2)c2ccc(N3C(=O)c4ccc(O)cc4C3=O)cc2)cc1,8%,-1.03,
CCCC1CCC(OC(=O)c2ccc(C(=O)OC3CCC(CCC)CC3)nc2)CC1 (stereo unspecified),74%,-10.02,
CCCc1cc(C(=O)N2C[C@@H]3CC[C@H]2CN(C(C)=O)C3)n(C)n1,3%,-0.61,
Cc1ccccc1CC(=O)N[C@H]1CCCCNC1=O,0%,0.03,
Cc1ccncc1C(=O)N1CCCN(Cc2ccncc2)[C@H](c2ccccc2)CC(=O)NCC1,-4%,0.48,

Structure (SMILES),% Inhibition,Z score,Z score (2 µM)
C[C@H]1CN2C=NC(N3CCN(C(=O)c4ccccc4)CC3)=CC2=N1,-3%,0.63,
FC(F)[C@H](NCc1nnc(C2CC2)s1)c1ccccc1,2%,-0.43,
O=C(c1cccc(C(=O)N2CCN(C(c3ccccc3)c3ccccc3)CC2)c1)N1CCN(C(c2ccccc2)c2ccccc2)CC1,54%,-11.5,
CCOC(=O)c1cn(CC2CCCCC2)c2nc(C)ccc2c1=O,23%,-2.66,
Cc1cc(C(=O)N[C@H]2CCOC[C@@H]2OCc2ccccc2)c(C)n1C,8%,-1.34,
O=C(N/C(=N\c1ccc(F)cc1)N1CCN(Cc2cccc(F)c2)CC1)c1ccccc1,2%,-0.32,
Cn1cc(C(=O)N[C@H]2CCN(c3ccc(F)c(Cl)c3)C2)cn1,-3%,0.57,
N[C@H]1C[C@H](c2cc(NCCCc3cccnc3)nc(C3CC3)n2)C1,71%,-7.09,
CCCN1C(=O)c2ccccc2N2C(=O)CC[C@@]12C(=O)Nc1ccc(OC)cc1,88%,-16.69,
COc1cn(CC(=O)NC2CCN(Cc3ccccc3)CC2)c(CN2CCOCC2)cc1=O,7%,-0.83,
CCc1ccc(C2=C(C)C(N3CCC(C(=O)NC)CC3)=NS2(=O)=O)cc1,-2%,0.29,
Cn1ccnc1CN(Cc1cccnc1)C1CCCCCC1,2%,-0.44,
Cc1cc(C)c(C(=O)NCC#C[C@@H]2CCCCO2)c(C)n1,-23%,2.49,
CCN1CCN(c2cccc(NC(=O)c3ccc4[nH]c5ccccc5c(=O)c4c3)c2)CC1,92%,-9.25,
CCOc1ccc(-c2nc(Cn3ccnn3)co2)cc1,-6%,1.08,
COC(=O)[C@H]1CCc2nnc(Cc3ccc(F)cc3)n2C1,-9%,1.42,
C[C@@H](NCCCn1ccnc1)c1ccc(Cl)cc1,-4%,0.5,
CC(C)OCC(=O)Nc1ccn(CCCn2ccnc2)n1,-7%,1.24,
CCN1CCN(C2CCN(c3ncc(F)c(OC)n3)CC2)CC1,51%,-7.32,
O=C(N[C@H]1C[C@@H]2C[C@H]1N(C(=O)c1ccccc1C(F)(F)F)C2)c1cccnc1,35%,-3.96,
Cc1ccc(-n2cnc3c2CCN(C(=O)C(=O)Nc2c4c(nn2C)CCCC4)C3)cc1,-13%,1.99,
CC(CCc1cccn1C)NC(=O)NC1CCN(c2cnn(C)c2)C1 (stereo unspecified),-1%,0.08,
COc1ccc(C2=C[C@@H](c3ccc(F)cc3)n3ncc(C(=O)Nc4ccc(C)cc4)c3N2)cc1,2%,-0.16,
COc1ccc(-c2nn(-c3ccccc3F)cc2CN2CCOCC2)cc1,-19%,3.28,

Structure (SMILES),% Inhibition,Z score,Z score (2 µM)
CC(=O)Nc1ccnc(Cc2ccccc2)n1,-8%,1.29,
CCOc1nc(-c2cccc(F)c2)n(-c2ccc(NC(=O)Nc3ccc(F)cc3F)cc2)n1,-9%,1.18,
CCCN1CCCC[C@H]1C(=O)NCCCn1ccnc1,-6%,1.01,
CN(C)Cc1ccc(NC(=O)c2cc(F)cc3c(=O)c4cc(F)ccc4[nH]c23)cc1,77%,-11.59,
Cc1ccc(NC(=O)Cc2nnc(-c3ccc4ncccc4c3)o2)c(Cl)c1,-6%,0.57,
Cc1c(C2=NO[C@H]3C(=O)N(c4ccc5ccccc5c4)C(=O)[C@@H]23)cnn1C,50%,-5.99,
CC(NS(=O)(=O)N(C)C(C)C)C1CCCO1 (stereo unspecified),-8%,1.17,
Cc1ccc(CNC(=O)CN2CCN(C(=O)Nc3ccc(Cl)cc3)CC2=O)o1,7%,-1.32,
O=C(c1cccs1)N(Cc1ccccn1)c1nc2ccccc2s1,4%,-0.46,
CCC(C)(CC)[C@@](O)(C#CC[N+]1(Cc2ccccc2Cl)CCCCC1)c1ccccc1,39%,-4.45,
CCOCC1CCN(CCc2ccc3c(c2)CCO3)CC1,-4%,0.71,
COc1ccc(-c2c[n+](-c3ccc(Cl)cc3)c3n2CCCCC3)cc1,64%,-6.22,
Cc1ccc[n+](Cc2ccc3ccccc3n2)c1,59%,-7.89,
COc1cccc(C(=O)N2CCN(c3cccnc3)C(=O)C2)c1OC,9%,-1.08,
Cc1noc(C(F)(F)F)c1C(=O)NCC1(C2(O)CCC2)CC1,-10%,1.69,
COC(=O)c1ccc(C[N+]2(C[C@H]3COC4(CCCCC4)O3)CCCC2)cc1,-5%,,0.44 and 0.65
CCC1=C(c2ccc(C)cc2)S(=O)(=O)N=C1N1CCC(C(=O)NCCN2CCCC[C@@H]2C)CC1,53%,-6.49,
O=S(=O)(Nc1cccc2ccccc12)c1cccs1,35%,-3.95,
O=C(N[C@@H](Cn1nccn1)c1ccccc1)c1cc(-c2ccccc2)n[nH]1,-4%,0.69,
Cc1nc[nH]c1CN(Cc1c(C)nn(C)c1C)C(C)C,-7%,0.99,
O=C(COc1ccccc1Cl)Nc1ccc(C2(c3ccc(NC(=O)COc4ccccc4Cl)cc3)c3ccccc3-c3ccccc32)cc1,38%,-1.02,
